The panel holds about 79,000 compounds, 15% with a hit somewhere; the sample as a whole holds those more often. Values without a mark were called inactive. Active and inactive are the calls of the source. Cut-off read from the data, not from the text of the source: active = growth inhibition above about 70%; inactive = the rest.
Legend:
[1] = NCI Yeast Anticancer Drug Screen. Data for the rad50 strain (AID 155);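 note: 0% = growth of vehicle-only cultures of the same strain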; details: S. cerevisiae rad50 strain growth inhibition; at 50.0 µM; active compounds read high
Outline: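 DNA repair mutant yeast, compound exposure, growth read-out; inhibition is taken relative to vehicle.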

[2] = NCI Yeast Anticancer Drug Screen. Data for the mec2-1 strain (AID 157); details: S. cerevisiae mec2-1 strain, at 50.0 µM, active compounds read high
Outline: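 Readout is yeast growth inhibition, normalised to vehicle-treated controls, in the mec2-1 strain exposed to compound.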

[3] = NCI Yeast Anticancer Drug Screen. Data for the sgs1 mgt1 strain (AID 161);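 note: 0% = growth of cultures given vehicle only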; details: S. cerevisiae sgs1 mgt1 strain, at 50.0 µM, active compounds read high
Outline: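 Compounds are added to genetically altered yeast, and growth is compared with cultures given vehicle alone to give percent inhibition.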

[4] = NCI Yeast Anticancer Drug Screen. Data for the cln2 rad14 strain (AID 165);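 note: 0% = growth equal to vehicle treated cultures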; details: S. cerevisiae cln2 rad14 strain, at 50.0 µM, active compounds read high
Outline: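 Relative to vehicle controls, growth inhibition of compound-treated cln2 rad14 yeast was recorded.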

[5] = NCI Yeast Anticancer Drug Screen. Data for the bub3 strain (AID 167); details: S. cerevisiae bub3 mutant strain, at 50.0 µM, active compounds read high
Outline: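 In this screen, a yeast mutant lacking normal mitotic checkpoint function is challenged with compound. Relative growth versus vehicle gives the inhibition value.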

[6] = NCI Yeast Anticancer Drug Screen. Data for the mlh1 rad18 strain (AID 175); details: S. cerevisiae mlh1 rad18 strain growth inhibition; at 50.0 µM; active compounds read high
Outline: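 Test agents were incubated with a yeast strain of defined genotype (DNA damage repair defect). Inhibition of growth was derived by comparison with vehicle-exposed cultures.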

| SMILES | growth inhibition [1] | growth inhibition [2] | growth inhibition [3] | growth inhibition [4] | growth inhibition [5] | growth inhibition [6] |
| --- | --- | --- | --- | --- | --- | --- |
| CCCCCn1c(=O)c2c(=O)[nH][nH]c2c2ccccc21 | -16.3% | -7.9% | -9.55% | -69.6% | -1.3% | -22.5% |
| Cc1cc(N(CCC#N)S(=O)(=O)c2ccccc2)ccc1C=Nc1ccc(C(=O)O)cc1 | -12.2% | -8.35% | -6.15% | -3.8% | 1.85% | -6.85% |
| O=C(c1ccc(Cl)cc1Cl)N1CCCCC1 | 1.45% | -6.15% | 1.75% | -1.25% | 4.9% | 0.15% |
| COc1ccc(C(O)Cc2ccccc2)cc1 (centres undefined) | -4.9% | -19.4% | 5.6% | -16.9% | -18.4% | -6.4% |
| CCC(=O)n1ncc2ccc([N+](=O)[O-])cc21 | 3.45% | 5.15% | -2.8% | -105% | -4.45% | -7.5% |
| CN(CC(=O)O)c1ccc([N+](=O)[O-])cc1[N+](=O)[O-] | 8.75% | 8.55% | 10.4% | 52.9% | 26.4% | -1.15% |
| Cc1ccc(C)c(C(=O)c2ccccc2)c1C(=O)O | -24.6% | 7.8% | 12.8% | -29.9% | 7.7% | -4.15% |
| O[C@@H]1C=C(c2ccccc2)[C@H](c2ccccc2)C1 | -3% | 9.6% | 9.65% | -7.9% | -19.8% | -1.15% |
| [N-]=[N+]=CC(=O)c1cc(-c2ccccc2)nc2c(-c3ccccc3)cccc12 | 55.8% | 18.8% | 54% | 31.8% | 62.8% | 59.1% |
| CCN(CC)CCCC(C)NC1CCCc2cc3c(cc21)C(=O)c1ccccc1C3=O (centres undefined) | 34% | 13.8% | 38.1% | 14.9% | -4.5% | 33.1% |
| COC1=C(C(=O)c2ccc(OC)c(OC)c2)COC1=O | -8.4% | -13.3% | -4.5% | -4.4% | 31.4% | 7.15% |
| CN(C)CC1(Cc2ccccc2)CCC(Cc2ccccc2)C1=O (centres undefined) | 85.5% (active) | 63.4% | 85.3% (active) | 54% | 45.6% | 86.3% (active) |
| N#CC1(C#N)CC1c1ccccc1 (centres undefined) | 8.55% | 10.7% | 6.75% | -6.1% | -2.9% | 29.3% |
| CC(C)(C)C(c1ccccc1)[N+](C)(C)C (centres undefined) | -22.2% | -2% | -2.05% | 18.9% | 15.2% | 29.9% |
| COc1cccc(/C(C=O)=C(\Cl)c2ccc(OC)c(OC)c2)c1 | 10.1% | 9.55% | 12.4% | 6.7% | 33.5% | -8.3% |
| COc1cc(NS(=O)(=O)c2ccc(C)cc2)c2nccnc2c1 | 14.1% | 15.7% | 18.6% | -3.35% | 11.9% | 29.6% |
| OC1c2ccccc2C(O)c2c1ccc1c2CN(Cc2ccccc2)CC1 (centres undefined) | 5.05% | 8.25% | 1.95% | 15.1% | 1.3% | 33.2% |
| Cn1c(=O)c2c(ncn2Cc2ccccc2)n(C)c1=O | -1.65% | -13.2% | 3.95% | -10.7% | 45.1% | 4% |
| COc1ccc2ncc(COC(C)=O)c(COC(C)=O)c2c1 | -10.9% | -9.45% | -7.8% | 14.7% | -12.4% | -8.4% |
| O=S(=O)(O)c1cc2nonc2c2ccccc12 | 2.75% | -0.85% | 12.9% | 9.25% | 0.9% | -2.6% |

| SMILES | growth inhibition [1] | growth inhibition [2] | growth inhibition [3] | growth inhibition [4] | growth inhibition [5] | growth inhibition [6] |
| --- | --- | --- | --- | --- | --- | --- |
| CCOC(=O)CC(C)CCO (centres undefined) | 5.4% | -5.8% | -11.4% | -0.2% | -0.3% | -8.9% |
| CC(C)CC1OCC(C)(C)C(C(C)C)O1 (centres undefined) | -8% | -6.1% | -17.4% | 2% | -0.4% | 0.4% |
| CCO/C=C(\C(=O)OC)S(=O)(=O)c1ccc(C)cc1 | -18.5% | 3.1% | 2.35% | 1.7% | -9.1% | -19.5% |
| Cc1ccoc1 | 12.5% | -18.1% | 6.45% | 11.8% | 26.8% | 15.8% |
| O=C1CC(c2ccc(Cl)cc2)NC(c2ccc(Cl)cc2)C1 (centres undefined) | 13.6% | 2.35% | 8.55% | 11.2% | 6.4% | 14.8% |
| [N-]=[N+]=CC(=O)C1OC1c1ccc(Br)cc1 (centres undefined) | 11.8% | 15.3% | 22.9% | 24.4% | -0.25% | 33.1% |
| C(/C=C\c1ccccc1)=Nc1ccccc1 | 8% | -11.8% | -4.55% | 9.35% | 0.2% | 17.1% |
| CO/N=C\c1cc[n+](C)cc1 | 11.7% | 24.6% | 18.9% | 30.7% | 55% | 19.2% |
| CC(C)(CCl)c1ccccc1 | -10.6% | -3.1% | -6.3% | 0.75% | 4% | -0.55% |
| CN(C)CCCOCCn1c2c(c3ccccc31)CCCC2 | 19.2% | -1.2% | 12.9% | -2.95% | 15.8% | -89.5% |
| COc1cccc2c1[C@@]1(C)C3C(=O)OC(C)(c4ccccc43)[C@@]1(C)C2=O (some centres undefined) | 39.4% | 20.7% | -7.45% | 23.1% | -4.1% | 9.35% |
| CCC(/C(=N/NC(=O)C[N+](C)(C)C)c1ccccc1)C1OC(=O)c2ccccc21 (centres undefined) | 15.2% | 2.15% | 16.1% | 23.2% | 19.4% | 18.4% |
| CCCNc1nnnn1CCC | 3.15% | 5.05% | -0.4% | 4.25% | 10.9% | -0.05% |
| CC1c2c(ccc3ccccc23)CCC1CC1CCCc2ccc3ccccc3c21 (centres undefined) | 45.6% | -6.15% | 4.7% | 2.2% | -1% | 17.7% |
| CC(C)(C)CC(C)(C)NS(=O)(=O)NC(C)(C)CC(C)(C)C | 1.1% | -31.1% | -9.15% | -57.3% | 1.45% | 0.7% |
| C/C(=C\C(=N\Nc1nc(C)cc(=O)[nH]1)c1ccccc1)c1ccccc1 | 12.4% | -11.4% | -8.75% | 3.45% | 6.8% | -2.2% |
| [Mn+2].[NH-]CC(=O)NC(Cc1ccccc1)C(=O)O.[NH-]CC(=O)NC(Cc1ccccc1)C(=O)O (centres undefined) | -15.5% | -11.3% | -10.7% | -34.2% | 4.05% | -8% |
| Cc1cc(=S)cc(C)[nH]1 | 17.1% | 5.5% | 11.3% | 2.1% | 0.45% | 33.4% |
| CCC(=O)NCCO | -26.9% | -17.7% | -5.65% | -103% | -9% | -5.25% |

— PubChem BioAssay (NCI)
